Screen size: about 340,000 compounds; about 8,500 (2.5%) were called active. The list comes from a sample in which actives are over-represented; it also holds similar structures and randomly drawn compounds. Unmarked numbers belong to inactive results.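 Rule for the calls: active = melting temperature shift of at least 10% of the positive control shift, at one fixed dose; inactive = the rest.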

The test system of this experiment is Glutamate receptor ionotropic, NMDA 3A (GRIN3A) ligand-binding domain. In words: NR3A LBD thermal stabilization by compounds – biophysical, differential scanning fluorimetry, uHTS, primary screen (AID 1259313). The conditions noted are these: at 25 µM, hits give high values, 0% = protein alone, 100% = glycine-bound protein.
Turning to `COc1ccccc1NC(=O)c1cc(N2C(=O)C3C4CCC(C4)C3C2=O)ccc1Cl` (stereo unspecified), the Tm shift relative to glycine control was -3.68%.
With `CCCCN(C)C(=O)C1CCN(Cc2ccccn2)CC1`, the Tm shift relative to glycine control was 1.37%.
Consider `Cc1cc(Cl)ccc1C(=O)C1CCCN(C(=O)CCN2CCCO2)C1` (stereo unspecified), for which the Tm shift relative to glycine control was -1.36%.
The figure for `NC1=NC(=O)S/C1=C\c1ccc(O)cc1` is 32.2% (active).
The figure for `COCC(C)NC(=O)c1ccc(-n2nc(C(F)(F)F)cc2-c2cccs2)cc1` (stereo unspecified) is -0.17%.
The figure for `Cc1ccccc1NC(=O)CSc1nc2ccc(Nc3nc(N4CCOCC4)nc(N4CCOCC4)n3)cc2s1` is -1.11%; for `N#CCC(=O)N/N=C/c1ccc(SCC(=O)Nc2ccccc2)o1` it is 12.7% (active); for `CCCCN1C(N)=NC[C@@H]1CC1CCCCC1` it is -3.87%.
Turning to `COc1ccc(/C=C2/C(=O)OCc3cc(OC)c(OC)cc32)c(OC)c1`, the Tm shift relative to glycine control is 24.2% (active).
The figure for `CSc1nsc(SCC(=O)Nc2cc(C(=O)O)ccc2C)n1` is 1.25%; for `COc1ccc(CNC(=O)c2cc(=O)c3c(C)cc(C)cc3o2)cc1` it is -0.39%.
Under `C#CCOCCOCCOCCNc1nc(N2CCN(C(=O)[C@H](C(C)C)n3cc(CCO)nn3)CC2)nc(N2CCN(C(=O)[C@H]([C@@H](C)CC)n3cc(CCCN=C(N)N)nn3)CC2)n1` stands 1.78%; under `COc1ccccc1/C=N/N1CCN(Cc2ccccc2Cl)CC1`, 3.27%.
The figure for `O=C(Nc1ccc2c(c1)CCC2)c1ccc(Br)s1` is 14.5% (active).
`O=C(Cn1cc(/C=N/NC(=O)c2cccc(C(F)(F)F)c2)c2ccccc21)Nc1ccc(F)cc1`: the Tm shift relative to glycine control is 15.8% (active).
The figure for `C/C(=C/C(=O)N1CCN(C)CC1)C(=O)O` is -0.35%; for `CCN(CC)CC(=O)c1c[nH]c2ccc(OC)cc12` it is -2.92%; for `O=C(Nc1ccc(Br)cc1)c1cccc(NC(=O)C2C3CC4OC(=O)C2C4C3)c1` (stereo unspecified) it is -8.89%.
As to `Cc1ccc(NC(=O)NC(=O)c2ccccc2)cc1F`, the Tm shift relative to glycine control was -0.73%.
The figure for `O=C(NCCS(=O)(=O)N1CCN(c2ccccc2F)CC1)c1ccc(Br)o1` is 121% (active); for `Clc1ccc2nc(CSc3ccccc3)cn2c1` it is 0.36%; for `O=C1CC(Cc2ccccc2)C(=O)N1c1ccc(Cl)cn1` (stereo unspecified) it is 1.69%.
The figure for `Cc1ccc2[nH]cc(CCCN3C(=O)c4ccccc4C3=O)c2c1` is -9.79%.
Under `Cc1ccc(C)c(C(=O)N2CCC(n3nccc3NC(=O)C3CC3)CC2)c1` stands 0.44%.
Turning to `COC(=O)C1CCN(C(=O)NC2CC(=O)N(c3ccc4c(c3)OCCO4)C2)CC1` (stereo unspecified), the Tm shift relative to glycine control is 0.42%.
As for `Cc1cccc(NC(=O)C(C)N2C(=O)C3C4CC(C(Br)C4Br)C3C2=O)c1` (stereo unspecified), the Tm shift relative to glycine control is 13.7% (active).
Turning to `COc1cc(NS(=O)(=O)c2ccc(NC(=S)NC(=O)c3ccccc3)cc2)nc(OC)n1`, the Tm shift relative to glycine control was -2.53%.
For the compound `CC(C)(C)n1ncc2c(=O)n(Cc3c(Cl)cccc3Br)cnc21`, the Tm shift relative to glycine control was -3.98%.
The figure for `O=C(Nc1cccc(Cl)c1)Nc1ccccc1NS(=O)(=O)c1cccs1` is 30.3% (active); for `O=C(O)C1CCCCC1C(=O)N1CCN(S(=O)(=O)c2ccc(F)cc2)CC1` (stereo unspecified) it is 14.4% (active).
The figure for `CC(C)c1ccc(C=NNc2ccc([N+](=O)[O-])cn2)cc1` is -2.51%; for `C/C(N)=C(/C#N)C(=O)COC(=O)CNS(=O)(=O)c1ccc(C)cc1` it is -0.65%.
The figure for `Cc1ccn2cc(-c3nonc3C)cc2c1` is -33.8%; for `CC(C)(C)c1ccc(SCCc2ccncc2)cc1` it is 0.08%.
Turning to `COC(=O)c1ccccc1NC(=O)Cc1ccccc1OC`, the Tm shift relative to glycine control was -0.63%.
The figure for `COc1ccc(NC(=O)CS(=O)(=O)c2ccccc2)cc1` is 2.82%; for `Nc1ccc(SCCN2C(=O)c3ccccc3C2=O)cc1` it is -0.18%.
For the compound `O=C(Nc1cc(S(=O)(=O)N2CCOCC2)ccc1Cl)c1cc(=O)c2ccccc2o1`, the Tm shift relative to glycine control is 0.31%.
Under `S=C(Nc1ccc(Br)cc1)NC1CCN(Cc2ccccc2)CC1` stands -2.33%; under `CC(=O)Nc1ccc(S(=O)(=O)N2CCSCC2)cc1`, 0.09%; under `COc1ccc(C2C(C#N)=C(N)Oc3cc(N)ccc32)cc1OC` (stereo unspecified), -4.08%.
The figure for `CCCCCCC(O)(CCN1CCCCC1)c1ccccc1` (stereo unspecified) is -3.65%; for `Cc1cc(C)cc(NC(=O)C(c2ccccc2)N2CCN(CC(=O)N3CCCC3)CC2)c1` (stereo unspecified) it is -1.19%.
The figure for `CCC(C)n1[nH]c(=O)cc1N` (stereo unspecified) is -2.66%.
On to `Cc1ccc(Br)c(NS(=O)(=O)c2cccc(C(=O)N3CCNC(=O)C3)c2)c1`, for which the Tm shift relative to glycine control was -2.24%.
The figure for `CCC(=O)c1cn(CCOc2ccccc2OC)c2ccccc12` is 2.85%.

The values are drawn from PubChem BioAssay AID1259313 (Sanford-Burnham Center for Chemical Genomics, 2017).
